Results as given in the supplement of paper PMC11417369.
± gives the standard deviation of the averaged measurements. In all, about 25,000 sequences were measured (“ln(normalized median fluorescence intensity)”: median about 8.9, highest 2% from about 10 on). For the sample, the highest values were picked, then their nearest neighbours and some sequences at random.

System: PfAP2-LT AP2 domain (GST-tagged)
Test: gcPBM binding intensity (ln(normalized median fluorescence intensity)); higher = stronger DNA binding
Outline: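 An Agilent 4 × 180k array of primer-extended double-stranded 36-bp intergenic genomic probes, with negative controls, was incubated for 1 h with GST-tagged P. falciparum DNA-binding domains expressed in E. coli. Alexa488 anti-GST antibody detected bound protein, scanned at 488 nm. Binding intensity is the highest Masliner-normalised natural-log median intensity across replicate spots of either probe orientation.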

Sequence	gcPBM binding intensity (ln)
TTATATATATTTAAAAAAATAACATAAATAAATAAA [CACACA_negctrl_site347]	8.29 ± 0.52
ATATATATATATATATGTACATATAATTTTTTTTTT [XGTACX_site6948]	9.56 ± 0.16
ATTTATGAAAGAAATAGTACACACATAAACATTTGT [XGTACX_site5862]	9.03 ± 0.36
ATATTTTGTTATGTAGATGTTGGTAGGAATTTTGGT [CACACA_negctrl_site1104]	8.83 ± 0.4
TATATATATATATATACACACACACCCATATATATA [CACACA_site8812]	9.85 ± 0.18
TTTTTTAAATAATATTGTACAAAAAATGTATAAATA [XGTACX_site3010]	8.44 ± 0.42
AATAATAAATATATATATATATATATATATATATTT [CACACA_negctrl_site786]	9.04 ± 0.21
AACAACTATTAATTTACACACATGTATTTATTTTAC [CACACA_site5683]	9.3 ± 0.4
TTTATAATATGTTATACATGCAGGTACCTTTTTGTA [TGCATGCA_site746]	8.9 ± 0.46
ATTTTAGATGAAAAAGCACACAACATATATATATAT [CACACA_site2295]	9.44 ± 0.38
TTACAAAAAAATAATTGTACATACAATTTCTGTTAT [XGTACX_site877]	8.71 ± 0.45
ATTTTTTATGGACAAAAGACCTCTGATGTAAATATA [CACACA_negctrl_site1081]	8.38 ± 0.4
ATATATATATATATATGTACATATGTATATTTTTTT [XGTACX_site1299]	9.77 ± 0.44
TATTTATAAACATACGCACACATTAAAATATATATA [CACACA_site6051]	9.02 ± 0.4
TACAGATACAGATACACACACACACCGAAATAAATA [CACACA_site4865]	10.2 ± 0.43
TATATACACAGACACACACACACATACACGCACATA [CACACA_site6909]	10.1 ± 0.22
ATTCTACACAGACATACACACATATATATATATATA [CACACA_site5826]	9.835 ± 0.078
AAAAAAACATGAAACACACACAAATATATATATATA [CACACA_site1884]	9.53 ± 0.52
ATATTTTGTATAATCACACACACTATTCTTAAATAG [CACACA_site7270]	9.23 ± 0.37
ATATATTATATTTAAGTGCATTAATTAAAATGCTTA [GTGCAC_site9403]	8.34 ± 0.36
TATAATCATATATACACACACATATATATATATATA [CACACA_site2168]	9.805 ± 0.05
TACATATTTTATAACTGTACTTTTTTATTATCCAAT [XGTACX_site5396]	8.71 ± 0.47
AATACATATAAAAGTACACACACACCCATATATATA [CACACA_site8220]	9.97 ± 0.13

Sequence	gcPBM binding intensity (ln)
TACATATACATATACACACACACACCCAAATAAATA [CACACA_site1344]	10.04 ± 0.05
ATTTTTTTTAAACGAAGTACAATTTGTGCATTGGAA [XGTACX_site8109]	8.45 ± 0.39
ATATATATATATGTTAGTACTTATATTGAAATGGTA [XGTACX_site1406]	9.05 ± 0.042
GTTTTGTACATATTCTCACACATATAAAAATACCCA [CACACA_site4446]	8.77 ± 0.42
AGGCACGTGTTATATACACACATAATCAAATAAACT [CACACA_site7852]	9.36 ± 0.38
AACATATATAAATACACACACATATATATATGAAAT [CACACA_site4312]	9.51 ± 0.26
AAATGTACAGGACGCACACACATATATATATATATA [CACACA_site3674]	10.11 ± 0.05
AACATTATAAGACACACACACACATATATAAATATA [CACACA_site6622]	10.2 ± 0.38
TACACCCACCAACACACACACACACCCAAAAAAAAA [CACACA_site498]	10.1 ± 0.14
TATACATACAGACCCACACACAAAAAAAAAAAAAAA [CACACA_site6536]	9.35 ± 0.5
TTAATGTAGAGAAAATGTACATTTTATTAAAACAAT [XGTACX_site6376]	8.76 ± 0.47
ATTTGGCATGGACACACACACACACCGACAGACATA [CACACA_site4491]	10 ± 0.27
AAAAGGAACAGACACACACACATATATAAATATGTA [CACACA_site7656]	9.8 ± 0.42
ATAATACACAAGCACACACACACACGGATATTTATA [CACACA_site6714]	10.4 ± 0.23
ATTATATAAGTACACAAACAAGTATGAGATTCAAAA [GTGCAC_negctrl_site119]	8.88 ± 0.5
ACAAAAAAAATAAGCACACATATATATATATATATA [CACACA_site816]	10.1 ± 0.38
AAAAAAAAAAGACACACACACATAGACCTCCAATAG [CACACA_site7646]	9.79 ± 0.25
TATAGATGTGGTTTATGTACATACTATAAAAAATCA [XGTACX_site1400]	8.7 ± 0.49
ATATATATATATATATAATATATAATATATATATAT [CACACA_negctrl_site96]	9.01 ± 0.11
AAAATATATGAAAACAGTACATATAAAAATTAAAAA [XGTACX_site2594]	8.75 ± 0.64
AAAAAAAATAGACACACACACATACACATAAATATA [CACACA_site7742]	9.82 ± 0.38
TTTTTTTTTGAAAAAAGTACTTAATTTTTAAGAAGA [XGTACX_site3591]	7.83 ± 0.3
AAATTATGTGCCAATACACACACACCGATATATATA [CACACA_site8050]	9.92 ± 0.21
